Our source for the composite z-score and z-score values is PubChem BioAssay.

The test system of experiment [1] is PRMT1 (protein arginine N-methyltransferase 1). The experiment can be described thus: small molecules binding arginine methyltransferase PRMT1 – biochemical, small-molecule microarray, 635 nm fluorescence, primary screen (AID 1088).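 Also: binding of Prmt1 protein to compounds spotted on small-molecule microarray slides.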 The note with it: higher = more signal.
A short description of experiment [2]: growth effects on S. cerevisiae YJM789 – YJM789 clinical isolate, OD600, 24 h, basal, primary screen (AID 1089).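 Also: growth of clinical yeast isolate S. cerevisiae YJM 789 seeded 1000 cells per well; test concentration not given here.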 The conditions noted are these: higher = more signal, called active from +8 up or from −8 down.
Experiment [3] in a line: S. pombe growth modifiers, basal conditions – strain 972, OD600, 24 h, no modulator, primary screen (AID 1090).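 Also: basal condition with compound alone and no growth modifier present; test concentration not given here.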 The note with it: S. pombe 972 growth, higher = more signal, called active from +8 up or from −8 down.
Experiment [4] is described as follows: budding yeast growth modifiers under rapamycin – strain BY4716, OD600, 96 h, primary screen (AID 1091). Also: test concentration not given here. The conditions noted are these: S. cerevisiae BY4716 + rapamycin, higher = more signal, called active from +8 up or from −8 down.
Experiment [5] concerns the target Torsin-1A-interacting protein 2 (Homo sapiens) (UniProt Q8NFQ8). The experiment can be described thus: small molecules binding lysate-expressed LULL1 – cell lysate, human LULL1 lysate, 635/667 nm fluorescence, primary screen (AID 1092).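 Also: probe is lysate of COS7 cells overexpressing human LULL1; score merges per-feature 667 nm fluorescence with signal-to-noise.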 The conditions noted are these: small-molecule microarray, hLULL1 lysate binding, 635 nm fluorescence; higher = more signal.
Experiment [6] is described as follows: optical density change of DRC41 E. coli – strain DRC41, OD650, 24 h, E. coli filamentation project, primary screen (AID 1093).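 Also: MC1000 strain lacking acrAB efflux and sulA so SOS filamentation is blocked; test concentration not given here.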 The conditions noted are these: E. coli DRC41 growth, higher = more signal, called active from +8 up or from −8 down.
Experiment [7] can be described thus: probe aLefty2 binding to arrayed compounds – biochemical, biotinylated probe, 635/667 nm fluorescence, primary screen (AID 1094).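 Also: score merges spot fluorescence near 667 nm with spot signal-to-noise ratio.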 The conditions noted are these: small-molecule microarray, higher = more signal.
Experiment [8] concerns Noggin (protein binding on small-molecule microarray). As to the kind of experiment: small molecules binding Noggin protein – biochemical, 635/667 nm fluorescence, primary screen (AID 1095).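 Also: score merges 667 nm feature fluorescence with signal to noise over triplicate slides.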 The note with it: 635 nm fluorescence, higher = more signal.
The target in experiment [9] is Neurogenic locus notch homolog protein 3 (Homo sapiens) (UniProt Q9UM47). As to the kind of experiment: small molecules binding NOTCH3 protein – biochemical, 635/667 nm fluorescence, primary screen (AID 1096). The conditions noted are these: small-molecule microarray, 635 nm fluorescence, higher = more signal.
Chain of Neurogenic locus notch homolog protein 3 (Homo sapiens) (Q9UM47 whole entry, looked up): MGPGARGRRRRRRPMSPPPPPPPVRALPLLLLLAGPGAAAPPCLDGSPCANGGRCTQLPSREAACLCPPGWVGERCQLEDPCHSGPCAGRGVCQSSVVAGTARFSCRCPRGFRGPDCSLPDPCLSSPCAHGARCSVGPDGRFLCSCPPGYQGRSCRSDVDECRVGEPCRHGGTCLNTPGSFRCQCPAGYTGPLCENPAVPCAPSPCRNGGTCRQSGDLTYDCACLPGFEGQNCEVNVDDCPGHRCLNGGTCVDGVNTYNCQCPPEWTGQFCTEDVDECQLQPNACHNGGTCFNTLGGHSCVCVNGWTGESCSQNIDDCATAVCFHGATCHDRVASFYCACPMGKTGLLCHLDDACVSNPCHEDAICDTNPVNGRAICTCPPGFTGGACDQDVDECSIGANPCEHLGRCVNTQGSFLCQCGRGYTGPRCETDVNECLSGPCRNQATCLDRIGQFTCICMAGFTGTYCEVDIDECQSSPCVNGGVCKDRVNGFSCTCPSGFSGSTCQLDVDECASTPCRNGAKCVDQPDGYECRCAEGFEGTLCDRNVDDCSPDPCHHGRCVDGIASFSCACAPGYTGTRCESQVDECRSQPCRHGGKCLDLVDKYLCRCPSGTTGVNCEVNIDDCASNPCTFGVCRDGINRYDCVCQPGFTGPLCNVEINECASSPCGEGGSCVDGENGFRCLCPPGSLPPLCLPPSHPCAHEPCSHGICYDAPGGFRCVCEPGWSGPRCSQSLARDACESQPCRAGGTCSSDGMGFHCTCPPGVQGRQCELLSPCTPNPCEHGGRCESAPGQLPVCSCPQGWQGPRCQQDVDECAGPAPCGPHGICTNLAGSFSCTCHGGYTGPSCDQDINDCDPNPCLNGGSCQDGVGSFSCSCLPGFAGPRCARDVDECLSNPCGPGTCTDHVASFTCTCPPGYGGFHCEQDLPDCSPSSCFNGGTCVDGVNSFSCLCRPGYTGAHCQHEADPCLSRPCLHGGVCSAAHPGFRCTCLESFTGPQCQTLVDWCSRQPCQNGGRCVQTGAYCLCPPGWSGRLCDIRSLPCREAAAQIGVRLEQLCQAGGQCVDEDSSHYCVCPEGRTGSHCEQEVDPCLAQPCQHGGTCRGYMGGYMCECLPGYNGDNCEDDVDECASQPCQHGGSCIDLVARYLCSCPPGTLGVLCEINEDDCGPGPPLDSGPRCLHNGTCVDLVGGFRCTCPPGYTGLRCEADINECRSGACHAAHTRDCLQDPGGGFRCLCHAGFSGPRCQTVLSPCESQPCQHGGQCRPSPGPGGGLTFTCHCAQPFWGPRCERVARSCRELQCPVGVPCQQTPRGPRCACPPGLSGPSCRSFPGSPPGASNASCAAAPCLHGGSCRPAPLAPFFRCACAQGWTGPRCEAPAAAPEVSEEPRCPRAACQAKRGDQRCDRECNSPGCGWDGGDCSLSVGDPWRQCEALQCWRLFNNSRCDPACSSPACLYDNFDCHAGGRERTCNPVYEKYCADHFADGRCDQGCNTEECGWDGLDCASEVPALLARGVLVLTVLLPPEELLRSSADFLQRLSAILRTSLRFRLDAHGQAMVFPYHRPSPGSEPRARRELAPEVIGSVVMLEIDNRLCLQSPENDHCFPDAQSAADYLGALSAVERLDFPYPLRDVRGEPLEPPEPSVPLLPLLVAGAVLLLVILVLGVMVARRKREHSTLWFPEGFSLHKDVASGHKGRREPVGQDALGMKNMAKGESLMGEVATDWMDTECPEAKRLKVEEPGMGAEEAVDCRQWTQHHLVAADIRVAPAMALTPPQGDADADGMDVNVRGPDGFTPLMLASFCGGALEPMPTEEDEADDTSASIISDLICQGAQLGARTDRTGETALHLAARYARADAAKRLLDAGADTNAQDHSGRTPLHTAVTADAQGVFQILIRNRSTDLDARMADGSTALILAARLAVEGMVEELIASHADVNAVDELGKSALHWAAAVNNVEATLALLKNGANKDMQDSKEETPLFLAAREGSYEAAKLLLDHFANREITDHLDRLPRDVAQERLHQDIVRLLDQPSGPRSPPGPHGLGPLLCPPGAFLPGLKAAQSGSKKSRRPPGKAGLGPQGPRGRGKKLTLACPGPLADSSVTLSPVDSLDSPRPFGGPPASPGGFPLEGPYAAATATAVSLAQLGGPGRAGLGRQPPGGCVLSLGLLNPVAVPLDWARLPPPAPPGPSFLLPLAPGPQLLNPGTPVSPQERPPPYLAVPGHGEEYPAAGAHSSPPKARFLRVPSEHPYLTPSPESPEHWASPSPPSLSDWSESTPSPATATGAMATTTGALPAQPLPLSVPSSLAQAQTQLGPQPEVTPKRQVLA
Experiment [10] in a line: probe aEGFR binding to arrayed compounds – biochemical, biotinylated probe, 635/667 nm fluorescence, primary screen (AID 1097).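 Also: probe is a biotinylated anti-EGFR antibody binding compounds printed on slides; score combines fluorescence near 667 nm and signal to noise of each spot.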 The note with it: small-molecule microarray, higher = more signal.

The structures appear in SMILES notation. Activity calls are given as the source filed them.

Chain of Torsin-1A-interacting protein 2 (Homo sapiens) (Q8NFQ8 whole entry, looked up): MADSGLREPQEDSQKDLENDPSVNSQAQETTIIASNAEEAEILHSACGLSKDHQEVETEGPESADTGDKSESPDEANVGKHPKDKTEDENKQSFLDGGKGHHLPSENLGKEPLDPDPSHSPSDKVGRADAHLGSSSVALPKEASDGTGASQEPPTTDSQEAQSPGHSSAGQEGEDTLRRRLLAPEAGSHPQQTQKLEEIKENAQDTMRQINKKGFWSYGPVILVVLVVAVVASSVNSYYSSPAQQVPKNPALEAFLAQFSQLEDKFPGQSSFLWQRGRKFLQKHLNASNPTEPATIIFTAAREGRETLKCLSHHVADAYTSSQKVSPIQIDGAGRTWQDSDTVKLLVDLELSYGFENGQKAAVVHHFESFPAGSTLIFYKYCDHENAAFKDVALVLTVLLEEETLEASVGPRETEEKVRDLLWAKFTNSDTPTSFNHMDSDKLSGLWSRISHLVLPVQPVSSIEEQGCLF

Turning to `COc1cc(CO)cc(I)c1O[C@H]1C=C(C(=O)NCCO)C[C@@H](N(Cc2ccc(F)cc2)C(=O)C2CCCO2)[C@@H]1O` (stereo not given in full), the composite z-score in [1] is -0.516; in experiment [5], -0.492; in experiment [7] it was -0.116; in experiment [8], 0.0313; in [9], -0.331; in experiment [10] it was -0.158. Also, the z-score in experiment [2] was -0.558 (inactive); in [3] it was -0.389 (inactive); in experiment [4], -0.188 (inactive); in [6] it was 3.2 (inactive).
`COc1ccc([Si](C)(C)[C@@H]2[C@@H](CCn3cc([C@H](O)c4ccccc4)nn3)O[C@]3(C(=O)N(Cc4ccc(N5CCOC5=O)cc4)c4ccccc43)[C@H]2C)cc1`: the composite z-score in experiment [1] was 1.55; in experiment [5], 0.995; in experiment [7], 0.047; in experiment [8], 1.01; in [9], 1.12; in experiment [10] it was 0.0711. The z-score in experiment [2] was -0.113 (inactive); in [3], 0.984 (inactive); in [4], 2.04 (inactive); in [6], 1.87 (inactive).
Regarding `O=C1C[C@]2(c3ccc([N+](=O)[O-])cc3)C(=O)N(Cc3ccccc3)c3cc(CO)ccc3[C@H]2N1CC12CC3CC(CC(C3)C1)C2`, the composite z-score was -0.404 in experiment [1]; 0.258 in experiment [5]; -0.477 in [7]; -1.43 in experiment [8]; -1.94 in experiment [9]; 0.0645 in [10]. For the same molecule, the z-score in experiment [2] is -0.251 (inactive); in experiment [3] it was 0.418 (inactive); in experiment [4] it was -1.23 (inactive); in experiment [6], 0.64 (inactive).
Turning to `COc1c(C)cc(-c2cc3c(c(Cc4ccccc4)n2)[Si](C(C)C)(C(C)C)OC3)cc1C`, the composite z-score in experiment [1] was -0.13; in experiment [5] it was 0.323; in experiment [7], -0.157; in experiment [8], 0.529; in experiment [9], 0.598; in experiment [10] it was -0.0509. In addition, the z-score was 0.784 (inactive) in experiment [2], 0.567 (inactive) in experiment [3], 1.04 (inactive) in experiment [4] and -0.733 (inactive) in experiment [6].
For the molecule `C=C(C(=O)CC[C@H](OC(=O)c1cccnc1)c1ccc(CO)o1)C(C)C`, the composite z-score in experiment [1] worked out at 1.51; in experiment [5] it was 1.34; in experiment [7], 0.152; in experiment [8], 1.02; in experiment [9], 0.623; in [10], 0.0504. For the same molecule, the z-score is -1.23 (inactive) in experiment [2], -0.796 (inactive) in experiment [3], -0.719 (inactive) in experiment [4] and -0.605 (inactive) in experiment [6].
For the molecule `COCCOC(=O)N1C(=O)[C@@]2(c3cc(C#CCNC(N)=O)ccc31)[C@H](C(=O)N1CCCCCCC1)[C@H]1C(=O)O[C@H](c3ccccc3)[C@H](c3ccccc3)N1[C@@H]2c1ccc(O)cc1`, the composite z-score was 1.41 in experiment [1]; 1.66 in experiment [5]; 0.111 in experiment [7]; 1.46 in experiment [8]; 1.08 in [9]; -0.0381 in experiment [10]. For the same molecule, the z-score in experiment [2] is 0.355 (inactive); in experiment [3], -0.216 (inactive); in experiment [4], 0.903 (inactive); in experiment [6], 0.0623 (inactive).
On to `C=CCC(OC(C)=O)[C@@H]1[C@@H](N(Cc2ccc(-c3ccccc3)cc2)C(=O)c2cccc3ccccc23)c2cc(OCCCO)ccc2N1C(=O)Cc1ccc2ccccc2c1` (stereo not given in full), for which the composite z-score in experiment [1] is -0.419; in experiment [5] it was 0.95; in [7], -0.0407; in [8], 0.514; in experiment [9], -0.377; in experiment [10] it was -0.123. Besides, the z-score in [2] is -0.554 (inactive); in [3], -0.691 (inactive); in experiment [4] it was -0.311 (inactive); in experiment [6] it was 0.153 (inactive).
